This passage reports Potency and activation results from PubChem BioAssay (NCATS).

Inconclusive results are not listed. Where a call stands in place of a potency, no number is given. Active and inactive are the calls of the source. Calls come from the whole dose curve; as a rule, active = well fitted activation curve with a large enough effect; inconclusive = small, poorly fitted or top-dose-only effect, or another doubt; inactive = no such curve, though single readings can be large or run the other way.
Potency is the fitted concentration of half-maximal effect.

This assay addresses Rap guanine nucleotide exchange factor 3 (Homo sapiens) (UniProt O95398). The assay is described as follows: Counterscreen qHTS for agonist of cAMP-regulated guanine nucleotide exchange factor 3 (EPAC1) (AID 1645889). Note: nearly all actives have a fitted effect of over 40% in size. The following applies: EPAC1 Rap1B-BODIPY-GDP exchange, fluorescence; series mostly up to 154 µM. From the text:
Assay Provider (PI): Xiaodong Cheng Ph.D. The University of Texas Medical Branch, […], TX MLPCN Grant: NS066510 In multi-cellular eukaryotic organisms, the effects of cAMP are transduced by two ubiquitously-expressed intracellular cAMP receptors, the classic protein kinase A/cAMP-dependent protein kinase (PKA/cAPK) and the more recently discovered exchange protein directly activated by cAMP/cAMP-regulated guanine nucleotide exchange factor (EPAC/cAMP-GEF). Both PKA and EPAC are ubiquitously expressed in all tissues, and an increase in intracellular cAMP levels will lead to the activation of both PKA and EPAC. Therefore, careful dissections of the individual role and relative contribution of EPAC and PKA within the overall cAMP signaling in various model systems are critical for further elucidating the mechanism of cAMP signaling. To date no EPAC-specific antagonists and agonist, as well as isoform-specific agonists have been reported, and developing EPAC-specific pharmacological probes to determine the physiological functions that EPAC play in the overall cAMP-mediated signaling remains a major challenge within the research field. Furthermore, identified regulators of EPAC may lead to new mechanism-based therapeutic strategies specifically targeting the EPAC / cAMP-signaling components as EPAC has been implicated to play important roles in major human pathological conditions such as diabetes, heart disease, and cancer. This qHTS will be used to screen the Molecular Libraries Small Molecule Repository (MLSMR) as a concentration-titration series using the NCGC unique quantitative screening (qHTS) platform to find activators for EPAC1. In addition, this assay will also be used as a counterscreen for the EPAC2 qHTS. This fluorescent based assay is developed and validated for EPAC1 that measures exchange using EPAC effector Rap1 complex with BODIPY-GDP, a GDP analog with a tethered fluorophores. Activators are identified by monitoring the change in fluorescence signal as the exchanged free BODIPY-GDP has a reduced fluorescence compared to Rap1-bound BODIPY-GDP. Increase in signal (activation) is the desired outcome for the EPAC1 agonist while no activity in this assay is desired for the EPAC2 agonist counterscreen. Reference: [1] de Rooij, J., Zwartkruis, F. J., Verheijen, M. H., Cool, R. H., Nijman, S. M., Wittinghofer, A., and Bos, J.L. (1998) Nature 396, 474-477. Kawasaki, H., Springett, G. M., Mochizuki, N., Toki, S., Nakaya, M., Matsuda, M., Housman, D. E., and Graybiel, A. M. (1998) Science 282, 2275-2279.
EPAC1 Counterscreen PROTOCOL TABLE SEQUENCE No. (e.g., 1, 2, 3, etc.); […] (e.g., Cells, Incubation, Reagent, etc.); VALUE and DESCRIPTION. 1. Reagent. 3 uL. [1x] 250 nM Rap1B-BODIPY-GDP, and 50 uM GDP. 2a. Compound. 23 nL. Control 6,572 uM cAMP (working concentration). 2b, 2c. Compound. 23 nL. Control activator and inhibitor; 234 - 30,000 uM cAMP and 16.4 - 10,000 uM. 2d. Compound. 46 nL. MLSMR follow-up library; 0.64 - 10,000 uM. 3. Time. 15 sec, 1000rpm. Centrifuge. 4. Time. 5 min. Incubation at room temperature. 5. Detector. Fluorescence. (Read 1), Ex/Em = 480 nm / 540 nm. 6. Time. 30 min. Incubation at room temperature. 7. Detector. Fluorescence. (Read 2), Ex/Em = 480 nm/ 540 nm. 8. Reagent. 1uL. Dispense either [4x] 10 uM cAMP or buffer. 9. Time. 15 sec, 1000 rpm. Centrifuge. 10. Time. 5 min. Incubation at room temperature. 11. Detector. Fluorescence. (Read 3), Ex/Em = 480 nm / 540 nm. 12. Time. 30 min. Incubation at room temperature. 13. Detector. Fluorescence. (Read 4), Ex/Em = 480 nm / 540 nm. NOTES (numbers refer to Sequence numbers above; values are from representative experiments) 1. Medium-binding black solid-bottom Greiner plates (789176-F). Dispense 3 uL of [1x] 250 nM Rap1B-BODIPY-GDP, and 50 uM GDP into columns 1 to 48. 2a. Control compound cAMP (6,572 uM, column 3, rows 1 to 32) single pin-transferred for a [final] of 50 uM. 2b. […]
On the technique in general: The purpose of a counterscreen is to sort out artefacts and off-target activity.
Take `COC(=O)C1=C(C)N(CCCC(=O)O)C(=O)NC1c1ccc(-c2ccccc2)cc1` (stereo not given): the Potency result is “inactive”. The same measure, in the same setting: to `O=C1/C(=C\c2ccc(O)c(O)c2)C(c2ccccc2)=NN1c1ccccc1` belongs “inactive”. Consider `CCCCCCn1nc(C(=O)OCC(=O)c2c(N)n(C)c(=O)n(C)c2=O)c2ccccc2c1=O`, for which the Potency result is “inactive”.

For `O=C(CSc1nnc(-c2ccco2)c(-c2ccco2)n1)c1ccccc1`, the Potency entry was “inactive”. With `Cc1cc(Br)cn2c(Cc3ccsc3)c(-c3ccco3)nc12`, the activation is 27.6% [at 30.8 µM] (inactive). In the case of `COc1ccc2c(c1)CCC1(C)CC(=O)C(Br)=C21` (stereo not given), the Potency result was “inactive”. Same read-out and setting: to `CC(c1ccon1)N(C)Cc1cn(C)nc1-c1cccc(Cl)c1` (stereo not given) belongs “inactive”. For the molecule `CCOC(=O)C1=C(C)NC(C)=C(C(=O)OCC)C1C(=O)OCC(=O)NCc1ccc(F)cc1`, the Potency entry was “inactive”. Same read-out and setting: to `CCOC(=O)C1=C(CC)OC(N)=C(C#N)C1c1ccc(F)cc1F` (stereo not given) belongs “inactive”; to `COc1cccc(OCc2nc3ccccc3n2Cc2ccccc2)c1`, “inactive”.

As for `CCc1ccc(OCC2c3cc(OC)c(OC)cc3CCN2C(C)=O)cc1` (stereo not given), the Potency entry was “inactive”. Regarding `CCOc1ncccc1C(=O)OC(C)C(=O)Nc1ccc(Cl)cn1` (stereo not given), the activation is 15.5% [at 30.8 µM] (inactive). Take `CCCCN(CCCC)C1=Nc2ccccc2N/C1=C(/C#N)C(=O)OCC`: the Potency result is “inactive”.

On to `COc1cc(-c2cc(OC)c3c(C)oc(C)c3c(=O)c2)ccc1OC(=O)c1ccc(C)cc1`, for which the Potency entry is “inactive”. Turning to `Cc1sc2ncnc(N3CCC(C(=O)Nc4ccccc4C(C)(C)C)CC3)c2c1C`, the Potency entry is “inactive”. The same measure, in the same setting: to `COc1cccc(NS(=O)(=O)c2ccc3c(c2)C2C=CCC2C(c2ccc(C(=O)O)cc2)N3)c1` (stereo not given) belongs “inactive”. For the molecule `CC(C)CSC1=NSC2=NC(=O)/C(=C\c3coc4ccccc4c3=O)C(=N)N12`, the Potency entry is “inactive”. Consider `COc1cccc(C(=O)C(CCC#N)c2ccccc2)c1` (stereo not given), for which the Potency entry is “inactive”.

`Oc1ccccc1CNc1ccc(OC(F)(F)F)cc1`: the Potency result is “inactive”. For the molecule `CC(C)CC1C(=O)N(Cc2cn(Cc3ccco3)nn2)CCS(=O)(=O)N1Cc1ccc(-c2ccccc2)cc1` (stereo not given), the Potency entry was “inactive”. Turning to `CCOC(=O)c1c(C)[nH]c(C(=O)C(C)OC(=O)c2ccc(NC(=O)CC#N)cc2)c1C` (stereo not given), the Potency entry is “inactive”. In the case of `CCc1c(C)c(C#N)c2nc3ccccc3n2c1-n1nc(C)cc1C`, the activation is 30.6% [at 30.8 µM] (inactive). For `OC(c1ccc(F)c(F)c1)c1nc(-c2csc3ccccc23)cs1` (stereo not given), the activation was 2.58% [at 30.8 µM] (inactive).

In the case of `COC(=O)[C@H](CC(C)C)NC(=O)CC[C@H]1O[C@@H](n2ccc(=O)[nH]c2=O)[C@H](O)[C@@H]1O`, the Potency entry is “inactive”. Regarding `O=C(N/N=C/c1ccccc1O)/C(=C/c1ccccc1)CCO`, the Potency result is “inactive”.

With `Cc1cc(S(=O)(=O)N2CCN(CC(=O)N(C)Cc3ccccc3)CC2)ccc1Br`, the Potency entry was “inactive”. For the molecule `CCN1CC=C2C(C#N)=C(N)C(C#N)(C#N)C(CCc3ccccc3)C2C1` (stereo not given), the Potency was 5.62 µM (active). Still for that read-out and setting: to `COc1ccccc1C(=O)Nc1nnc(SCc2cc(=O)c3ccccc3[nH]2)s1` belongs “inactive”. Take `C=CCc1ccccc1OCCSc1nc(-c2ccccc2F)nc2cc(=O)[nH]n12`: the Potency result was “inactive”. Turning to `O=C(OCCN1C(=O)c2cccc3c(N4CCOCC4)ccc(c23)C1=O)c1ccccc1Cl`, the Potency was 11.2 µM (active). As to `CC1=C(C(=O)OCc2ccccc2)C(c2ccc(C(C)(C)C)cc2)NC(=O)N1CCCCCC(=O)O` (stereo not given), the Potency result is “inactive”. `Cc1ccc(SCCSc2ncccn2)cc1`: the activation is -4.72% [at 30.8 µM] (inactive). The same measure, in the same setting: to `N#CC(C(=O)OC1CCCCC1)c1nc2ccccc2nc1N1CCOCC1` (stereo not given) belongs -0.592% [at 30.8 µM] (inactive).

Turning to `COc1ccc(C)cc1NC(=O)c1ccccc1NS(=O)(=O)c1ccc(Cl)s1`, the Potency entry was “inactive”.

Take `Cc1noc(C)c1S(=O)(=O)Nc1ccc2c(c1)C(=O)N([C@@H](C)CO)C[C@@H](C)[C@@H](CN(C)CC1CCCCC1)OCCCC[C@@H](C)O2`: the Potency entry is “inactive”.

Consider `CCCC(=O)N=C1SC2CS(=O)(=O)CC2N1c1ccc(CC)cc1` (stereo not given), for which the activation is -1.33% [at 30.8 µM] (inactive). With `O=C(/C=C/c1ccco1)N1CCCC(c2ccccc2)C1` (stereo not given), the Potency result was “inactive”.

Consider `CN1/C(=C\C=C2/C(=O)Oc3ccccc3C2=O)C(C)(C)c2ccccc21`, for which the Potency is 20 µM (active).

For `Cc1ccc(C)c(NC(=O)COC(=O)COc2cccc3c2OC(C)(C)C3)c1`, the activation was 3.82% [at 30.8 µM] (inactive). `CN(Cc1ccc(Cl)cc1Cl)C(=O)CN1C(=O)NC2(CCCC2)C1=O`: the Potency result was “inactive”.
